# Results filed as inconclusive are left out. Values without a mark were called inactive. Active and inactive are the calls of the source. The call rests on the fitted dose curve; in most records, active means well fitted inhibition curve with a large enough effect; inconclusive means small, poorly fitted or top-dose-only effect; inactive means flat fitted curve, though single readings scatter. *1 amine or outer side, *2 acyl side, *3 side chain or, on linkers, in order; H or OH if unused. Where a SMILES comes first, the peptide text is derived from it. [ ]: non-standard residue; d: D form. X4 = CC(C)=CCc1cc(C(O)C(N[*:1])C(=O)[*:2])ccc1O
# Legend:
# Assay in all cases: Cytotoxic Profiling of Annotated Libraries Using Quantitative High-Throughput Screening (AID 1296008); further: nearly all actives have a fitted effect of over 60% in size
# Conditions in all cases: Five cell lines viability, CellTiter-Glo ATP luminescence, 48-72 h; max response: active compounds read low
# HEK293 = test system: HEK293
# Method in brief: (§1)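 Cells exposed to compounds for 48 or 72 hr at 37 degrees Celsius. Viability read as ATP-coupled luminescence with CellTiter-Glo after 10 min at room temperature.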
# HaCat = test system: HaCat
# Method in brief: as §1
# KB-3-1 = test system: KB-3-1
# Method in brief: as §1
# NIH3T3 = test system: NIH3T3
# Method in brief: as §1
# On the % scale 0 is the no-effect control and ±100 the full control effect; potency means the concentration at half of the fitted maximal effect.
smiles,measurement,setting,value
O=C(OC1C=C(CO)C2C(OC3OC(CO)C(O)C(O)C3O)OC=CC12)c1ccc(O)cc1 (centres undefined),max response,HEK293,-4.58%
same,max response,HaCat,-13.5%
same,outcome,KB-3-1,inactive
same,outcome,NIH3T3,inactive
COC(=O)c1cc(OC)cc(OC)c1C(=O)c1c(OC)cc2c(c1O)C1CCCC(C)(O2)O1 (centres undefined),max response,HEK293,-5.64%
same,max response,HaCat,3.65%
same,outcome,KB-3-1,inactive
same,outcome,NIH3T3,inactive
CC(C)=CCC/C(C)=C/Cc1ccc(O)c(C2OC(=O)c3cc(C(=O)O)cc(O)c32)c1O (centres undefined),max response,HEK293,0.876%
same,max response,HaCat,-20.9%
same,max response,KB-3-1,-2.57%
same,max response,NIH3T3,0.065%
CC(C)=CCc1cc(C(O)C2NC(=O)CNC(=O)C(Cc3c[nH]c4ccccc34)NC(=O)C3CCCN3C(=O)CNC(=O)C(C(C)C)NC(=O)CNC2=O)ccc1O (centres undefined) (cyclo(G[X4]GVGPW); configuration not given here),max response,HEK293,-8.38%
same,max response,HaCat,-16.9%
same,max response,KB-3-1,5.04%
same,outcome,NIH3T3,inactive
Cn1nnc(-c2ccc(-c3ccc(N4C[C@H](CO)OC4=O)cc3F)cn2)n1,Potency,HEK293,4.11 µM (active)
same,max response,HaCat,-5.65%
same,max response,KB-3-1,-14%
same,outcome,NIH3T3,inactive
NC1CCC(Nc2cc(-c3cccc(NCc4cccc(F)c4)n3)c(Cl)cn2)CC1 (centres undefined),Potency,HEK293,0.259 µM (active)
same,Potency,HaCat,1.03 µM (active)
same,Potency,KB-3-1,0.366 µM (active)
same,Potency,NIH3T3,1.16 µM (active)
CCCCC1CCN(CCCC(=O)c2ccccc2C)CC1,Potency,HEK293,16.4 µM (active)
same,max response,HaCat,-61.6%
same,max response,KB-3-1,-21.4%
same,max response,NIH3T3,-22.9%
CC(C)c1nc(-c2ccc(NC(=O)Nc3cccc(C(F)(F)F)c3)c3ccccc23)c2c(N)nccn12,Potency,HEK293,6.51 µM (active)
same,Potency,HaCat,7.31 µM (active)
same,Potency,KB-3-1,5.8 µM (active)
same,Potency,NIH3T3,8.2 µM (active)
C[C@@H]1O[C@@H](O[C@H]2[C@H](O)[C@@H](O)[C@H](O[C@H]3[C@H](O[C@H]4CC[C@@]5(C)C(=CC[C@@H]6C5CC[C@]5(C)[C@@H]7[C@H](C[C@@H]65)O[C@]5(CC[C@@](C)(CO[C@@H]6O[C@H](CO)[C@@H](O)[C@H](O)[C@H]6O)O5)[C@H]7C)C4)O[C@H](CO)[C@@H](O)[C@@H]3O)O[C@@H]2CO)[C@H](O)[C@H](O)[C@H]1O (some centres undefined),Potency,HEK293,1.23 µM (active)
same,max response,HaCat,-8.19%
same,Potency,KB-3-1,0.778 µM (active)
COc1ncc(Nc2ncc([C@H](C)N3CCN(S(C)(=O)=O)CC3)cc2-c2nc(C)nc(N)n2)cc1F,Potency,HEK293,0.517 µM (active)
same,Potency,HaCat,0.146 µM (active)
same,Potency,KB-3-1,6.51 µM (active)
CC(C)(C)c1ccc(S(=O)(=O)NCc2ccc(C(=O)Nc3cccnc3)cc2)cc1,Potency,HEK293,0.326 µM (active)
same,Potency,HaCat,6.51 µM (active)
same,Potency,KB-3-1,0.731 µM (active)
same,Potency,NIH3T3,3.66 µM (active)
C[C@@H]1COCCN1c1cc(C2(S(C)(=O)=O)CC2)nc(-c2cccc3[nH]ccc23)n1,Potency,HEK293,1.46 µM (active)
same,Potency,HaCat,5.8 µM (active)
same,Potency,KB-3-1,2.59 µM (active)
same,Potency,NIH3T3,2.06 µM (active)
COc1ccc(C[C@H](N)C(=O)N[C@@H]2[C@H](O)[C@H](n3cnc4c(N(C)C)ncnc43)O[C@@H]2CO)cc1,Potency,HEK293,1.16 µM (active)
same,Potency,HaCat,1.46 µM (active)
same,Potency,KB-3-1,0.731 µM (active)
same,Potency,NIH3T3,4.61 µM (active)
COc1cc2ncnc(Nc3ccc(F)c(Cl)c3)c2cc1NC(=O)/C=C/CN1CCCCC1,Potency,HEK293,7.31 µM (active)
same,Potency,HaCat,0.0411 µM (active)
same,Potency,KB-3-1,13 µM (active)
same,Potency,NIH3T3,16.4 µM (active)
COC(=O)C1=CO[C@@H](O[C@@H]2O[C@H](CO)[C@@H](O)[C@H](O)[C@H]2O)[C@@H]2[C@@](C)(O)[C@@H](OC(=O)/C=C/c3ccc(O)cc3)C[C@]12O,max response,HEK293,3.54%
same,max response,HaCat,1.25%
same,max response,KB-3-1,0.0331%
same,max response,NIH3T3,2.33%
CCCNc1ccc2ncc(-c3ccc4[nH]ncc4c3)n2n1,Potency,HEK293,1.64 µM (active)
same,Potency,HaCat,0.411 µM (active)
same,Potency,KB-3-1,1.3 µM (active)
same,Potency,NIH3T3,3.26 µM (active)
O=C1NC(=O)C(c2cn(-c3ccccc3)nc2-c2ccc(F)cc2)N1 (centres undefined),max response,HEK293,-6.53%
same,Potency,HaCat,16.4 µM (active)
same,outcome,KB-3-1,inactive
NC1(C(=O)NC(CCO)c2ccc(Cl)cc2)CCN(c2ncnc3[nH]ccc23)CC1 (centres undefined),Potency,HEK293,1.03 µM (active)
same,max response,HaCat,-41.5%
same,max response,KB-3-1,-13.8%
same,outcome,NIH3T3,inactive
C=C(C)C(=O)O[C@H]1C[C@@](C)(O)C(=O)CC(O)/C(C)=C\[C@H]2OC(=O)C(=C)[C@H]12 (some centres undefined),Potency,HEK293,5.08 µM (active)
same,max response,HaCat,-1.1%
same,outcome,KB-3-1,inactive
O=C(/C=C\n1cnc(-c2cc(C(F)(F)F)cc(C(F)(F)F)c2)n1)N1CC(F)(F)C1,Potency,HEK293,1.3 µM (active)
same,max response,HaCat,-18.4%
same,Potency,KB-3-1,7.31 µM (active)
same,Potency,NIH3T3,1.84 µM (active)
C=C(C)C(=O)O[C@H]1CC2=CC(C/C(C)=C\[C@H]3OC(=O)C(=C)[C@H]13)OC2=O (some centres undefined),Potency,HEK293,4.53 µM (active)
same,Potency,HaCat,12.8 µM (active)
same,max response,KB-3-1,-20.7%

# From PubChem BioAssay (NCATS)
